# Inconclusive results are not listed. Where a call stands in place of a potency, no number is given. Unmarked numbers belong to inactive results. Calls of active or inactive are those of the source. Calls come from the whole dose curve; as a rule, active = well fitted cell-killing curve with a large enough effect; inconclusive = small, poorly fitted or top-dose-only effect, or effect the other way; inactive = flat fitted curve, though single readings scatter.
# Legend:
# Test in all cases: Primary qHTS to identify gynecologic anti-cancer compounds using libraries of approved drugs and bioactive compounds (AID 1345084); note: nearly all actives have a fitted effect of over 55% in size
# C33A = details: Gynecologic cancer cell panel viability, ATPlite luminescence, 48 h; series mostly up to 57.5 µM
# Method in brief: (§1)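 In this quantitative HTS, cell killing is estimated from loss of ATP-dependent luciferase light. Cells see five compound concentrations over a 48 h exposure.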
# CASKI = details: Gynecologic cancer cell panel viability, ATPlite luminescence, 48 h; series mostly up to 57.5 µM
# Method in brief: as §1
# Es-2 = details: Gynecologic cancer cell panel viability, ATPlite luminescence, 48 h; series mostly up to 57.5 µM
# Method in brief: as §1
# HeLa = details: Gynecologic cancer cell panel viability, ATPlite luminescence, 48 h; series mostly up to 57.5 µM
# Method in brief: as §1
# Hek293T = details: Gynecologic cancer cell panel viability, ATPlite luminescence, 48 h, control line for the selectivity index; series mostly up to 57.5 µM
# Method in brief: as §1
# CAOV3 = details: Gynecologic cancer cell panel viability, ATPlite luminescence, 48 h; series mostly up to 57.5 µM
# Method in brief: as §1
# Potency is the fitted concentration of half-maximal effect.
compound,measurement,setting,value
CN(C)CCCCC(=O)Nc1ccc(NC(=S)NC(=O)c2ccc(C(C)(C)C)cc2)cc1,Potency,C33A,inactive
same,Potency,CASKI,inactive
C[C@@H]1CC[C@]2(C(=O)O[C@@H]3O[C@H](CO)[C@@H](O)[C@H](O)[C@H]3O)CC[C@]3(C)C(=CCC4[C@@]5(C)C[C@@H](O)[C@H](O)[C@](C)(C(=O)O)C5CC[C@]43C)[C@@H]2[C@]1(C)O (stereo partly specified),Potency,C33A,inactive
same,Potency,CASKI,inactive
same,Potency,Es-2,inactive
same,Potency,HeLa,inactive
same,Potency,Hek293T,inactive
Cc1nc(NC(=O)N2CCCC2C(N)=O)sc1-c1csc(C(C)(C)C)n1 (stereo unspecified),Potency,C33A,inactive
same,Potency,CAOV3,inactive
same,Potency,Es-2,inactive
same,Potency,Hek293T,inactive
COc1ccc(C(=O)C2CCN(CC(=O)N(Cc3nc4c(c(=O)[nH]3)COCC4)CC3CC3)CC2)cc1,Potency,C33A,inactive
same,Potency,CASKI,inactive
same,Potency,Es-2,inactive
same,Potency,HeLa,inactive
same,Potency,Hek293T,inactive
COc1cc2c(NC3CCN(CC4CCCCC4)CC3)nc(N3CCCN(C(C)C)CC3)nc2cc1OCCCN1CCCCC1,Potency,C33A,14.1 µM (active)
same,Potency,CAOV3,3.98 µM (active)
same,Potency,Es-2,3.98 µM (active)
same,Potency,Hek293T,20 µM (active)
COc1cc(Br)c(Nc2nc(-c3c(C)nc4ncccn34)cs2)c(Br)c1,Potency,C33A,inactive
same,Potency,CASKI,inactive
same,Potency,Es-2,8.91 µM (active)
COc1ccc2[nH]c3c(-c4cccc5ccccc45)nccc3c2c1,Potency,C33A,2.82 µM (active)
same,Potency,CASKI,1.41 µM (active)
same,Potency,Es-2,1.58 µM (active)
same,Potency,HeLa,0.891 µM (active)
COc1ccc(Oc2cc(C)c(-c3csc(NC(=O)c4ccncc4)n3)c(C)c2)cc1,Potency,C33A,inactive
same,Potency,CASKI,0.891 µM (active)
CC1(C)CC(NC(=O)C(=O)Nc2ccc(Br)cc2)CC(C)(C)N1,Potency,C33A,inactive
same,Potency,CAOV3,inactive
same,Potency,HeLa,14.1 µM (active)
O=C(/C=C\n1cnc(-c2cc(C(F)(F)F)cc(C(F)(F)F)c2)n1)N1CC(F)(F)C1,Potency,C33A,inactive
same,Potency,CAOV3,2.82 µM (active)
same,Potency,Es-2,3.16 µM (active)
same,Potency,HeLa,17.8 µM (active)
same,Potency,Hek293T,1.58 µM (active)
CC1(C)CCCC2(C)C=C(C(=O)O)C(O)CC12 (stereo unspecified),Potency,C33A,inactive
same,Potency,CASKI,inactive
same,Potency,Es-2,inactive
same,Potency,HeLa,inactive
same,Potency,Hek293T,inactive
CO[C@H]1C[C@@H]2CC[C@@H](C)[C@@](O)(O2)C(=O)C(=O)N2CCCC[C@H]2C(=O)O[C@H]([C@H](C)C[C@@H]2CC[C@H](n3cnnn3)[C@H](OC)C2)CC(=O)[C@H](C)/C=C(\C)[C@@H](O)[C@@H](OC)C(=O)[C@H](C)C[C@H](C)/C=C/C=C/C=C/1C,Potency,C33A,inactive
same,Potency,CASKI,inactive
same,Potency,Es-2,inactive
same,Potency,HeLa,inactive
COc1ccc(C(=O)n2c(C)c(Cc3cccc(O[C@@H](C)C(=O)O)c3)c3cc(OC(F)(F)F)ccc32)cc1,Potency,C33A,inactive
same,Potency,CASKI,inactive
same,Potency,Es-2,inactive
same,Potency,HeLa,inactive
same,Potency,Hek293T,inactive
C=C1CCC[C@]2(C)CC[C@@H](C(=C)C(=O)O)[C@H](O)[C@@H]12,Potency,C33A,inactive
same,Potency,CASKI,inactive
same,Potency,Es-2,inactive
same,Potency,HeLa,inactive
same,Potency,Hek293T,inactive
C/C1=C\CC[C@]2(C)O[C@@H]2[C@H](O)[C@H](C(C)C)[C@H](OC(=O)/C=C/c2ccccc2)C1,Potency,C33A,inactive
same,Potency,CASKI,inactive
same,Potency,Es-2,inactive
same,Potency,HeLa,inactive
same,Potency,Hek293T,inactive
C[C@H](NC(c1cccc(C[P+](=O)O)c1)[C@H](C)O)c1ccc(Cl)c(Cl)c1 (stereo partly specified),Potency,C33A,inactive
same,Potency,CASKI,inactive
same,Potency,Es-2,inactive
same,Potency,HeLa,inactive
same,Potency,Hek293T,inactive
COC(=O)C1(C)CCC2(C(=O)O)CCC3(C)C(=CCC4C5(C)CC(O)C(OC6OCC(O)C(O)C6O)C(C)(CO)C5CCC43C)C2C1 (stereo unspecified),Potency,C33A,inactive
same,Potency,CASKI,inactive
same,Potency,Es-2,inactive
same,Potency,HeLa,inactive
same,Potency,Hek293T,inactive
O=C1NC(Cc2c[nH]c3ccccc23)C(=O)NC1Cc1cnc[nH]1 (stereo unspecified),Potency,C33A,inactive
same,Potency,CASKI,inactive
same,Potency,Es-2,inactive
same,Potency,HeLa,inactive
same,Potency,Hek293T,inactive
CNC(=S)NS(=O)(=O)c1cc(CCNC(=O)c2cc(Cl)ccc2OC)ccc1OC,Potency,C33A,inactive
same,Potency,CASKI,inactive
same,Potency,Es-2,inactive
same,Potency,HeLa,inactive
same,Potency,Hek293T,inactive
Cc1cc(NC(=O)Nc2ccc(F)c(F)c2)n(-c2ccccc2)n1,Potency,C33A,inactive
same,Potency,CASKI,inactive
same,Potency,Es-2,inactive
same,Potency,HeLa,inactive
same,Potency,Hek293T,inactive
CC(C)=CCC/C(C)=C/CO[C@@H]1O[C@H](CO)[C@@H](O)[C@H](O)[C@H]1O,Potency,C33A,inactive
same,Potency,CASKI,inactive
same,Potency,Es-2,inactive
same,Potency,HeLa,inactive
same,Potency,Hek293T,inactive
CC/C=C\CCO[C@@H]1O[C@H](CO)[C@@H](O)[C@H](O)[C@H]1O,Potency,C33A,inactive
same,Potency,CASKI,inactive
same,Potency,Es-2,inactive
same,Potency,HeLa,inactive
same,Potency,Hek293T,inactive
O=C1OCc2cc3cccc(O[C@@H]4O[C@H](CO)[C@@H](O)[C@H](O)[C@H]4O)c3c(O)c21,Potency,C33A,inactive
same,Potency,CASKI,inactive
same,Potency,Es-2,inactive
same,Potency,HeLa,inactive
same,Potency,Hek293T,inactive
CC(=O)N[C@H]1[C@H](O[C@H]2CC[C@@]3(C)C(CC[C@]4(C)C3CC=C3C5CC(C)(C)CC[C@]5(C(=O)O)[C@H](O)C[C@]34C)C2(C)C)O[C@H](CO[C@@H]2OC[C@H](O)[C@H](O)[C@H]2O[C@@H]2OC[C@@H](O)[C@H](O)[C@H]2O)[C@@H](O)[C@@H]1O (stereo partly specified),"activity change, negative = cytotoxicity",C33A,-5.03% [at 11.6 µM]
same,"activity change, negative = cytotoxicity",CASKI,-1.03% [at 11.6 µM]
same,"activity change, negative = cytotoxicity",Es-2,-1.64% [at 11.6 µM]
same,"activity change, negative = cytotoxicity",HeLa,-4.4% [at 11.6 µM]
same,"activity change, negative = cytotoxicity",Hek293T,3.72% [at 11.6 µM]
